# Compound activity as filed in PubChem.
# CDK5 p35 inh: CDK5/p35 (human) kinase inhibition. Q00535+Q15078. Recombinant CDK5/p35, ADP-Glo luminescence, 60 min. inhibition, % at 10 µM. 0.01% of 330,000 active;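 active means highest replicate inhibition of at least 50% and at least 75% of replicates reaching 50%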;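 further: plate controls were DMSO neutral control for no effect and GW8510 at 10 µM for full effect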
# Casp6 inh: blocks human caspase-6 cleavage activity; P55212; purified caspase-6, Z-VEID-R110 cleavage fluorescence; inhibition, % at 12.5 µM; 0.53% of 350,000 active;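 active means mean inhibition across replicates at least about 35%, with every replicate also reaching that limit, limit read from the data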;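 further: 0% = median of neutral control wells and 100% = no fluorescence left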
# Target sequence (P55212 24-179 limits assumed): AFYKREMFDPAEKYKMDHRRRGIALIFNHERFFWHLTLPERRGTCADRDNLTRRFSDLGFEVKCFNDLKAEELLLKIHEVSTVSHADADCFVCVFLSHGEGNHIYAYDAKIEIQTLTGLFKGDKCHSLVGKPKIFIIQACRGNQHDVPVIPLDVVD
# Target sequence (P55212 194-293 limits assumed): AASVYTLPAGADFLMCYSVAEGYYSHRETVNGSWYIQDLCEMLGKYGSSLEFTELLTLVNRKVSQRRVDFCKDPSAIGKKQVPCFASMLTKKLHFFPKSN
# Mot1-301 SUMO: blocks SUMOylation pathway, rescuing yeast Mot1-301 growth; S. cerevisiae Mot1-301 growth rescue, ATP luminescence, 38.5C; percent above DMSO median, 100 means doubled; growth rescue, % at 18.8 µM; 1% of 320,000 active;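 active means every valid replicate shows activation above 250% relative to neutral control wells; inactive means the rest, any valid replicate at or below 250%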;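 further: OY570 slx delta 5 strain wells were the positive control but not used for scaling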
# NSD2 inh: NSD2 (human) methyltransferase inhibition; AID 743445; 0.54% of 310,000 active; inhibition, % at 12.5 µM; NSD2 peptide methylation, AlphaScreen, 120 min; in the data active means inhibition above about 50%
# ALR inh: inhibitors of human sulfhydryl oxidase ALR; P55789; 3.8% of 290,000 active; purified ALR, DTT oxidation, H2O2 HRP-luminol luminescence; inhibition, % (concentration not given with the values);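 active means mean replicate inhibition above about 79%, with every replicate also reaching it, limit read from the data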
# Target sequence (P55789 whole entry, looked up): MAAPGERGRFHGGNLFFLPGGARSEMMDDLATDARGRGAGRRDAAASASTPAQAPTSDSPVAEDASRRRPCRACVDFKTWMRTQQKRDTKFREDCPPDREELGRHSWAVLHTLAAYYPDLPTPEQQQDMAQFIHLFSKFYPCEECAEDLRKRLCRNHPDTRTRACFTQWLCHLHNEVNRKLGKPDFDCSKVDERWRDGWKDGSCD
# Glyco luc inh: blocks N-linked glycosylation in D54 reporter cells. D54 ERlucT glycosylation luciferase reporter, 24 h; percent of 100 nM tunicamycin response. reporter increase, % at 12.5 µM. 0.23% of 360,000 active. AID 588692;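 active means mean luciferase reporter signal, scaled so untreated is 0 and the glycosylation-blocking control 100, at or above a set limit in every replicate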;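 further: luciferase carries N-glycosylation sites so blocking glycosylation raises the light; 0% = median of neutral control wells and 100% = median of 100 nM tunicamycin wells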
# The depositor's hits bear a star; . = no result given; ! = repeats disagree. An excerpt weighted towards active compounds, which were near 3.9% of everything screened.
SMILES,CDK5 p35 inh,Casp6 inh,Mot1-301 SUMO,NSD2 inh,ALR inh,Glyco luc inh
CN1C(=O)C(=Cc2ccc(SC3CCCCC3)o2)C(=O)N(C)C1=O,0,26,0,11,88*,2
Nc1ccc(N2CCN(Cc3ccccc3Cl)CC2)c(Cl)c1,-2,.,310,12,89*,-2
O=C(O)[C@H]1[C@H](CO)[C@H]2Cn3c(ccc(-c4cncnc4)c3=O)[C@@H]1N2C(=O)NC1CCCC1,.,0,.,.,.,.
Cn1c(O)c(C(=Nc2ccccc2)SCc2ccccc2Cl)c(=O)n(C)c1=O,0,1,6,-10,96*,2
COc1cc(/C=C/[N+](=O)[O-])ccc1O,0,17,58,.,43,29*
O=C(Cc1cccnc1)N1CCCCN2[C@@H](CO)[C@@H](c3ccc(/C=C/c4ccccc4)cc3)[C@@H]2C1,.,0,.,.,.,.
O=C1NC(=O)N(Cc2ccco2)C(=O)/C1=C/c1ccc(-c2cccc([N+](=O)[O-])c2)o1,-2,.,-23,.,54,5
O=C(N/N=C/c1c(O)n(Cc2ccc(F)cc2)c(=O)[nH]c1=O)c1ccccc1O,-1,5,39,-3,97*,-5
COc1ccc2c3c([nH]c2c1)C(C)=NCC3,1,-3,26,.,13,-6
COc1ccc(C(O)(c2cncnc2)C2CC2)cc1 (stereo unspecified),.,0,.,.,.,.
O=C(Cc1ccncc1)N1CCCCN2[C@H](CO)[C@@H](c3ccc(C#CC4(O)CCCC4)cc3)[C@@H]2C1,.,13,.,.,.,.
CN(C)c1ccc(/C=C2/C(=O)NC(=O)N(Cc3ccco3)C2=O)cc1,-11,81*,383*,34,19,3
Cc1cc(Br)ccc1N1C(=O)CC(=O)NC1=O,-6,.,-6,0,85*,0
CCOc1ccc2nc(N=Nc3c(O)[nH]c(=O)[nH]c3=O)sc2c1,0,3,3,9,9,0
Cc1cccc(N2C(=O)NC(=O)/C(=C/c3ccc(N4CCOCC4)cc3)C2=O)c1,0,5,-6,11,97*,-1
COC(=O)Cn1cc(C=C2C(=O)NC(=O)NC2=O)c2ccccc21,-2,5,-18,13,6,2
O=C1NC(=O)N(Cc2ccccc2)C(=O)/C1=C/C=C/c1ccco1,-1,39*,.,28,98*,32*
COc1ccc(OCC(=O)N2CCN(Cc3ccc(SC)cc3)CC2)cc1,2,-3,262*,-2,.,0
COP(=O)(OC)C1(Nc2ccc(C)cc2)CCCCC1,2,.,-20,4,99*,2
Cc1nn(Cc2ccccc2)c(C)c1C=C1C(=O)NC(=O)NC1=O,3,.,-4,6,95*,3
CCN(CC)c1ccc(/C=C2/C(=O)NC(=O)N(Cc3ccco3)C2=O)cc1,-20,.,-1,45,38,4
O=C1NC(=O)[C@]2(Cc3ccccc3N3CCN(c4ccccc4)CC32)C(=O)N1c1ccccc1 (stereo partly specified),0,.,16,4,3,-3
O=C1CC(c2cccnc2)=NN1c1ccc(Cl)cc1Cl,-3,7,4,0,24,0
O=C(Cc1ccccc1)N1CCCCN2[C@@H](CO)[C@H](c3ccc(-c4ccccc4)cc3)[C@@H]2C1,.,1,.,.,.,.
Cn1cccc1/C=C1\C(=O)NC(=O)N(CCC2=CCCCC2)C1=O,-1,3,.,2,.,12
SMILES,CDK5 p35 inh,Casp6 inh,Mot1-301 SUMO,NSD2 inh,ALR inh,Glyco luc inh
Nc1ccc(N=Nc2ccccc2)cc1,-8,-1,89,5,98*,-6
CCCC/C(=N/O)c1c(C)[nH]c2ccccc12,-10,-3,0,2,99*,-1
Cc1ccc(NC(=O)CSc2nnc([C@@H](N)Cc3c[nH]c4ccccc34)o2)c(C)c1,-2,.,.,1,98*,1
CCOc1ccc(-n2c(O)c(C=Nc3ccc(N(CC)CC)cc3)c(=O)[nH]c2=O)cc1,-3,.,-12,-3,-1,1
COc1ccc(C#Cc2ccc([C@@H]3[C@@H](CO)N4CCCCN(C(=O)Cc5ccncc5)C[C@@H]34)cc2)cc1,.,1,.,.,.,.
COc1cccc(N2C(=O)NC(=O)/C(=C/c3ccc4c(c3)Cc3ccccc3-4)C2=O)c1,1,0,13,.,-171,3
COc1cccc(N2C(=O)/C(=C/c3ccc(C)o3)C(=O)NC2=S)c1,-8,40*,1,19,5,0
C/C(=N\NC(=S)Nc1ccccc1)c1c(O)n(C)c(=O)n(C)c1=O,0,6,9,-3,92*,4
CC/C(=N\Nc1ccccc1)c1c(O)n(-c2ccccc2)c(=O)[nH]c1=O,-1,3,155,0,99*,0
Cc1cccc(OCCn2cccc2/C=C2/C(=O)NC(=O)N(Cc3ccco3)C2=O)c1,.,44*,21,13,14,3
COc1ccc(C#Cc2ccc([C@H]3[C@H]4CN(C(=O)Cc5ccncc5)CCCCN4[C@H]3CO)cc2)cc1,.,0,.,.,.,.
COc1ccc(C#Cc2ccc([C@@H]3[C@H]4CN(C(=O)Cc5ccncc5)CCCCN4[C@H]3CO)cc2)cc1,.,-1,.,.,.,.
CN(C)c1ccc(CN2CC=C(c3ccc(F)cc3)CC2)cc1,-2,.,2,51*,36,7
CC=Cc1ccc2n(c1=O)C[C@@H]1[C@@H](CO)[C@H](C(=O)N(C)C)[C@H]2N1C (mixture of isomers),.,1,.,.,.,.
COC(=O)C[C@H]1CC[C@H]2NC[C@H](O)COC[C@@H]2O1,.,1,.,.,.,.
Cc1ccc(/C=C2\C(=O)NC(=S)N(c3ccccc3F)C2=O)s1,-2,.,25,22,98*,-5
Cc1ccc(N2C(=O)NC(=O)/C(=C\c3ccc([N+](=O)[O-])o3)C2=O)cc1,.,.,2,.,-14,.
COc1ccc(C#Cc2ccc([C@H]3[C@H]4CN(C(=O)Cc5cccnc5)CCCCN4[C@H]3CO)cc2)cc1,.,3,.,.,.,.
Clc1ccccc1CN1CCN(c2ccccc2)CC1,-2,-1,-11,2,99*,-3
CC(=O)c1ccc2c(c1)C1C(Cl)C(Sc3ccccc3[N+](=O)[O-])CC1C(C(=O)O)N2 (stereo unspecified),4,.,-16,5,95*,1
CN(C)[C@@H]1C(=O)C(C(N)=O)=C(O)[C@@]2(O)C(=O)C3=C(O)c4c(O)ccc(Cl)c4[C@@](C)(O)[C@H]3C[C@@H]12,-2,33,-7,.,-27,-8
Oc1ccccc1-[n+]1c(-c2ccccc2)cc(-c2ccccc2)c(O)c1-c1ccccc1,-1,5,366*,.,.,6
COc1ccc(C(=O)N/N=C/C23CC[C@@H](O)CC2(O)CC[C@@H]2[C@@H]3CCC3(C)C(C4=CC(=O)OC4)CCC23O)cc1 (stereo partly specified),0,21,-9,1,.,38*
CCC12C=CCN3CCC4(c5cc(Br)c(OC)cc5N(C)C4C(O)(C(=O)OC)C1OC(C)=O)C32 (stereo unspecified),-1,.,.,-3,85*,1
